Drawing on PubChem BioAssay, this text covers z-score and composite z-score for five compounds.

Assay [1] in a line: compound effects on lung adenocarcinoma cell viability – A549, calcein-AM fluorescence, 48 h, basal, profiling panel (AID 1162). Also: test concentration not given here. The conditions noted are these: higher = more signal.
Assay [2] in a line: compound effects on differentiated 3T3-L1 adipocyte viability – cell-based, 3T3-L1 adipocytes, calcein-AM fluorescence, 48 h, basal, profiling panel (AID 1163). Also: test concentration not given here. The conditions noted are these: 3T3-L1 adipocytes viability, higher = more signal.
Assay [3] is described as follows: compound effects on hepatocellular carcinoma cell viability – HepG2, calcein-AM fluorescence, 48 h, basal, profiling panel (AID 1164). Also: test concentration not given here. The conditions noted are these: higher = more signal.
Assay [4] is described as follows: compound effects on multiple myeloma cell viability – MM1S, calcein-AM fluorescence, 48 h, basal, profiling panel (AID 1165). Also: test concentration not given here. The conditions noted are these: higher = more signal.
Assay [5] in a line: calcein-AM signal in unstimulated myeloma cells – cell-based, calcein-AM fluorescence, 48 h, PK04 Diversity Set, profiling panel (AID 1166).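 Also: cells grown under basal conditions without added stimulus; test concentration not given here.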 The conditions noted are these: RPMI8226 myeloma viability, higher = more signal.
Assay [6] can be described thus: JC-1 mitochondrial signal, unstimulated HepG2 cells – cell-based, JC-1 fluorescence, 24 h, 100 nL compound, profiling panel (AID 1167). Also: test concentration not given here. The following applies: HepG2 mitochondrial potential, higher = more signal.
A short description of assay [7]: JC-1 mitochondrial signal, unstimulated adipocytes – cell-based, JC-1 fluorescence, 3T3-L1 adipocytes, 24 h, 100 nL compound, profiling panel (AID 1168). Also: test concentration not given here. The conditions noted are these: JC-1 mitochondrial fluorescence, higher = more signal, called active from +8 up or from −8 down.
A short description of assay [8]: JC-1 mitochondrial signal, unstimulated myeloma cells – cell-based, JC-1 fluorescence, RPMI8226, 24 h, 100 nL compound, profiling panel (AID 1169). Also: test concentration not given here. The following applies: JC-1 mitochondrial potential fluorescence, higher = more signal.
The nature of assay [9]: JC-1 mitochondrial signal, unstimulated MM1S myeloma – cell-based, JC-1 fluorescence, 24 h, 100 nL compound, profiling panel (AID 1170). Also: test concentration not given here. The following applies: MM1S mitochondrial potential, higher = more signal.
Assay [10] in a line: resazurin metabolic signal in A549 cells – cell-based, resazurin fluorescence, 24 h, PK04 Diversity Set, profiling panel (AID 1171). Also: test concentration not given here. The following applies: A549 viability, higher = more signal, called active from +8 up or from −8 down. A general note: Alamar Blue is a resazurin reagent that responds to reducing activity.
A short description of assay [11]: resazurin metabolic signal in HepG2 cells – cell-based, resazurin fluorescence, 24 h, PK04 Diversity Set, profiling panel (AID 1172). Also: test concentration not given here. The following applies: HepG2 viability, higher = more signal.
The nature of assay [12]: budding yeast growth changes without added modifier – OD600, strain BY4716, 24 h, basal condition, primary screen (AID 1173). The following applies: S. cerevisiae BY4716 growth, OD600, 24 h; higher = more signal, called active from +8 up or from −8 down.
Assay [13] can be described thus: viability profiling in MM1S myeloma cells – cell-based, resazurin fluorescence, basal, 24 h, PK04 Diversity Set, profiling panel (AID 1174). Also: test concentration not given here. The conditions noted are these: higher = more signal, called active from +8 up or from −8 down.
Assay [14] deals with Dihydroorotate dehydrogenase (quinone), mitochondrial (Plasmodium falciparum (isolate 3D7)) (UniProt Q08210). Kind of assay: inhibition of P. falciparum DHODH – biochemical, C-terminal His tag, absorbance 600 nm, primary screen (AID 1175).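 Also: recombinant parasite enzyme with a five histidine tag at its C terminus; test concentration not given here.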 The conditions noted are these: PfDHODH enzyme, DCIP absorbance 600 nm; higher = more signal, called active from +8 up or from −8 down.
Assay [15] in a line: inhibition of PAO1 biofilm formation – strain PAO1, LB-PBS medium, absorbance 600 nm, primary screen (AID 1176). Also: test concentration not given here. The conditions noted are these: P. aeruginosa PAO1 growth/biofilm, A600, 12 h; higher = more signal.
A short description of assay [16]: growth modulation of vineyard yeast isolate – strain RM11-1a, OD600, basal, 24 h, primary screen (AID 1177).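 Also: cultures grown under basal conditions with no added stressor; test concentration not given here.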 The following applies: S. cerevisiae RM11-1a growth, OD600, 24 h; higher = more signal, called active from +8 up or from −8 down.
A short description of assay [17]: growth of efflux-deficient E. coli DRC39 – strain DRC39, OD650, 24 h, E. coli filamentation inducers, primary screen (AID 1178).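 Also: growth measured as culture turbidity by optical density at 650 nm; test concentration not given here.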 The following applies: E. coli DRC39 acrAB, higher = more signal, called active from +8 up or from −8 down.
Assay [18] in a line: growth of efflux-deficient E. coli DRC39 – strain DRC39, OD650, 48 h, E. coli filamentation inducers, primary screen (AID 1179).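 Also: screen aims at cell division blockers that make cells filament.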 The conditions noted are these: E. coli DRC39 delta-acrAB growth, higher = more signal, called active from +8 up or from −8 down.
Assay [19] is described as follows: viability profiling in RPMI8226 myeloma cells – cell-based, resazurin fluorescence, basal, 24 h, PK04 Diversity Set, profiling panel (AID 1180).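 Also: RPMI8826 multiple myeloma cell line at 5000 cells per well; test concentration not given here.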 The following applies: higher = more signal.
Assay [20] deals with E3 ubiquitin-protein ligase XIAP (Homo sapiens) (UniProt P98170). Description: small molecules binding XIAP protein – biophysical, small-molecule microarray, fluorescence 635 nm, primary screen (AID 1181).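 Also: score merges 667 nm emission and signal to noise over triplicate slides.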 The conditions noted are these: higher = more signal.

Activity calls are given as the source filed them. Unless noted, no rule for the calls is given here.

Chain of Dihydroorotate dehydrogenase (quinone), mitochondrial (Plasmodium falciparum (isolate 3D7)) (Q08210 whole entry, looked up): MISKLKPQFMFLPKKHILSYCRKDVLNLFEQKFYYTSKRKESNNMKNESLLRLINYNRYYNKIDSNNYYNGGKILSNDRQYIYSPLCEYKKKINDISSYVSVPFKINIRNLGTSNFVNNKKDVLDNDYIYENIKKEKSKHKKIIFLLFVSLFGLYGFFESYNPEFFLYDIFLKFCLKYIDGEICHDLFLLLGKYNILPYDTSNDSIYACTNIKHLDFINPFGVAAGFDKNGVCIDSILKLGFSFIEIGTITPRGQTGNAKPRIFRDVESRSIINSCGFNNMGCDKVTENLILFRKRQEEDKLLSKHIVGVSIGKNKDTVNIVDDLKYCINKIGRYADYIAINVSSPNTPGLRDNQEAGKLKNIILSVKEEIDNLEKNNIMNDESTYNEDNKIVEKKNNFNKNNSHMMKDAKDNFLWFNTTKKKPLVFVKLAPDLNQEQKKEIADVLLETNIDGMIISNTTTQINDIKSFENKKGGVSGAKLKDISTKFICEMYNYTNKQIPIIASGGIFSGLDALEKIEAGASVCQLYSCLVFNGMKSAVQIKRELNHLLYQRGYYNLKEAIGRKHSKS
Chain of E3 ubiquitin-protein ligase XIAP (Homo sapiens) (P98170 whole entry, looked up): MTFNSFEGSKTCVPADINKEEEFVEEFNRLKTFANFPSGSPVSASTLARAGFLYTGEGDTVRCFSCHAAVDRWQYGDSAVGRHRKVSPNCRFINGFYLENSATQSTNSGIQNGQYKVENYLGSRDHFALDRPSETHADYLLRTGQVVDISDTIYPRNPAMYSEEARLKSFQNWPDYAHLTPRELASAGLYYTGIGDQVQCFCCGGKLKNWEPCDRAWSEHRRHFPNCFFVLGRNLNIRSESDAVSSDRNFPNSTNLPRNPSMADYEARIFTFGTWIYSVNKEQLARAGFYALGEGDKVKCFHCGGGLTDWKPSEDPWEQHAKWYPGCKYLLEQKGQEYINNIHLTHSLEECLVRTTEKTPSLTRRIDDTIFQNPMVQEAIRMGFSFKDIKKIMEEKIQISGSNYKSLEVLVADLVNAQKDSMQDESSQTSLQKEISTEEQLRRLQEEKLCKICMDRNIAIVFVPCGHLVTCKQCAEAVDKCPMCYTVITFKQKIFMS

For the compound `C=CCC(OC(C)=O)[C@@H]1[C@@H](N(Cc2cc3ccccc3o2)C(=O)c2ccc(C)cc2)c2cc(OCCCO)ccc2N1C(=O)c1ccc2ccccc2c1` (stereo not given in full), the z-score in [1] is 1.37; in assay [2], 0.595; in assay [3], 1.89; in assay [4], 1.14; in assay [5] it was 0.671; in [6], 2.27. The z-score in assay [7] is -0.409 (inactive); in assay [8], 0.33; in assay [9] it was 0.748; in [10], 1.43 (inactive); in [11], 0.792; in assay [12], -0.195 (inactive). Also, the z-score in [13] was 0.951 (inactive); in [15], -0.583 (inactive); in assay [16], 0.0749 (inactive); in assay [17], 0.786 (inactive); in assay [18], 1.02 (inactive); in assay [19], 1.72. Further, the composite z-score in assay [14] is -0.375 (inactive); in assay [20], 0.0015.
For `NCCCCCNC(=O)[C@H]1C[C@H]2C(=O)NCC(=O)N2[C@H]1c1cccc(OCCO)c1`, the z-score in [1] is 1.5; in assay [2], 0.118; in assay [3] it was 0.79; in assay [4], 0.892; in assay [5], 0.857; in assay [6], 0.538. Besides, the z-score was 1.18 (inactive) in assay [7]; -0.164 in assay [8]; -0.158 in [9]; 0.547 (inactive) in [10]; 0.871 in assay [11]; -0.0725 (inactive) in assay [12]. For the same compound, the z-score is 0.998 (inactive) in assay [13]; -0.242 (inactive) in assay [15]; 0.0993 (inactive) in [16]; 1.07 (inactive) in assay [17]; 1.23 (inactive) in assay [18]; 0.616 in [19]. Also, the composite z-score in assay [14] was -0.355 (inactive); in assay [20], -0.119.
Regarding `CC(C)C(=C=CC[C@H](O)c1cccc(OCCO)c1)C[C@H](O)COCc1ccccc1`, the z-score was -0.0353 in [1]; -0.27 in [2]; -0.0485 in assay [3]; 0.0675 in [4]; -0.524 in assay [5]; -0.42 in assay [6]. Also, the z-score is -0.711 (inactive) in [7]; 0.259 in assay [8]; -0.615 in assay [9]; 1.25 (inactive) in [10]; 0.685 in [11]; -0.535 (inactive) in assay [12]. Also, the z-score was 0.0454 (inactive) in [13]; 0.449 (inactive) in assay [15]; 0.194 (inactive) in assay [16]; 0.339 (inactive) in assay [17]; 0.262 (inactive) in assay [18]; 0.163 in [19]. Moreover, the composite z-score was -1.25 (inactive) in assay [14] and -0.113 in assay [20].
Consider `C=CC[C@@]1(C(=O)O)N=C(c2ccc(OCCCO)cc2)O[C@@H]1c1ccccc1N=[N+]=[N-]`, for which the z-score in [1] is 0.179; in [2], -0.76; in [3], 0.47; in [4], -0.756; in assay [5], -0.577; in assay [6], -1.95. Also, the z-score was -0.366 (inactive) in assay [7]; -0.919 in [8]; -0.947 in [9]; -0.514 (inactive) in assay [10]; 0.0725 in assay [11]; -0.769 (inactive) in assay [12]. Further, the z-score in [13] was -0.702 (inactive); in assay [15], 0.976 (inactive); in assay [16], 0.15 (inactive); in assay [17] it was 0.236 (inactive); in assay [18], -0.154 (inactive); in assay [19], -0.0493. The composite z-score was 0.535 (inactive) in assay [14] and -0.0559 in assay [20].
`COCCOC(=O)N1C(=O)[C@@]2(c3cc(C#CCNC(N)=O)ccc31)[C@H](c1ccc(OCCO)cc1)N1[C@H](c3ccccc3)[C@H](c3ccccc3)OC(=O)[C@H]1[C@@H]2C(=O)N1CCc2cc(OC)c(OC)cc2C1`: the z-score in assay [1] was 1.24; in [2], 0.427; in assay [3], 0.34; in assay [4], 0.451; in [5], -0.172; in assay [6], -1.04. Also, the z-score was 1.65 (inactive) in assay [7]; -0.489 in assay [8]; -1.32 in [9]; -0.189 (inactive) in assay [10]; 0.358 in assay [11]; 2.29 (inactive) in assay [12]. The z-score in assay [13] was 0.296 (inactive); in [15], 2.26 (inactive); in [16], 3.21 (inactive); in assay [17] it was 0.583 (inactive); in assay [18], 0.582 (inactive); in [19], 0.665. Besides, the composite z-score in [14] is -0.597 (inactive); in [20], -0.0999.
